Assay [1] is described as follows: P-glycoprotein substrates identified in KB-3-1 adenocarcinoma cell line, qHTS therapeutic library screen (AID 1346986). Further: nearly all actives have a fitted effect of over 60% in size. A digest of the protocol: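 72 h cell-killing screen, 500 cells/well, CellTiter-Glo luminescence. Paired lines KB-3-1/KB-8-5-11; P-gp dependence checked by tariquidar co-treatment and HEK-293 MDR-19 versus empty-vector cells.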
Assay [2] can be described thus: P-glycoprotein substrates identified in KB-8-5-11 adenocarcinoma cell line, qHTS therapeutic library screen (AID 1346987). Further: nearly all actives have a fitted effect of over 65% in size. On activity change, negative = cytotoxicity: series mostly up to about 44 µM; on the % scale 0 is the no-effect control and ±100 the full control effect. The procedure, abridged: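 Luminescence from CellTiter-Glo, read 5 min after addition, quantified survival of KB-8-5-11 (P-gp-overexpressing) cells exposed to compounds for 72 h. AC50 was derived from concentration-response curves.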
(In general: In qHTS, concentration-response curves come from the screen itself.)

Inconclusive results are not listed. Unmarked numbers belong to inactive results. The source made the active and inactive calls. The call rests on the fitted dose curve; in most records, active means well fitted curve in the direction sought with a large enough effect; inconclusive means small, poorly fitted or top-dose-only effect, or another doubt; inactive means no such curve, though single readings can be large; an effect the other way counts as inactive or inconclusive.

For `NC1CCC(N[C@@H]2C[C@H]2c2ccccc2)CC1` (stereo partly drawn), the Potency result in assay [1] and in assay [2] was “inactive” throughout.
In the case of `C=C1C(O[C@@H]2O[C@H](CO)[C@@H](O)[C@H](O)[C@@H]2O)CC2C(C)(C)C(O)CCC2(C)C1CC/C(C)=C\CO` (stereo partly drawn), the Potency result in assay [1] and in assay [2] was “inactive” in each case.
Consider `C=CC(C)(O)CC/C=C(\C)C(=O)OCC1OC(OC2CCC3(C)C(CCC4(C)C3CC=C3C5CC(C)(C)C(O)CC5(C(=O)O)CCC34C)C2(C)C)C(O)C(OC2OC(CO)C(O)C(OC3OC(CO)C(O)C(OC4OC(COC5OC(CO)C(O)C(O)C5O)C(O)C(O)C4O)C3O)C2O)C1O` (stereo not drawn), for which, in assay [1], the outcome was “inactive [at 9.29 µM]”. The activity change, negative = cytotoxicity in assay [2] is 5.27% [at 9.29 µM].
`CC(C)(C)NCC(O)COc1cccc2c1CCCC2=O` (stereo not drawn): the Potency entry in assay [1] and in assay [2] was “inactive” each time.
Take `COc1ccc2c(c1)O[C@H](O[C@@H]1O[C@H](CO)[C@@H](O)[C@H](O)[C@H]1O)C(=O)N2`: the Potency result in assay [1] and in assay [2] was “inactive” throughout.
Take `C=C/C=C/[C@@H]1OC[C@H](/C=C/C=C/C)[C@H]1O`: the Potency result in assay [1] and in assay [2] was “inactive” in each case.
On to `CC1=CC(=O)CC(C)(C)C1(O)CCC(C)O` (stereo not drawn), for which the Potency entry in assay [1] and in assay [2] was “inactive” in each case.
For `CC(C)=CCC[C@](C)(O[C@@H]1O[C@H](CO[C@@H]2OC[C@@H](O)[C@H](O)[C@H]2O)[C@@H](O)[C@H](O)[C@H]1O)[C@H]1CC[C@]2(C)[C@@H]1[C@H](O)C[C@@H]1[C@@]3(C)CC[C@H](O[C@@H]4O[C@H](CO)[C@@H](O)[C@H](O)[C@H]4O[C@@H]4O[C@H](CO)[C@@H](O)[C@H](O)[C@H]4O)C(C)(C)[C@@H]3CC[C@]12C`, the Potency result in assay [1] and in assay [2] was “inactive” each time.
On to `CC1(CO)CC[C@]2(C(=O)O[C@@H]3O[C@H](CO)[C@@H](O)[C@H](O)[C@H]3O)CC[C@]3(C)C(=CCC4[C@@]5(C)CC[C@H](O[C@@H]6O[C@H](C(=O)O)[C@@H](O)[C@H](O)[C@H]6O)C(C)(C)C5CC[C@]43C)C2C1` (stereo partly drawn), for which the outcome in assay [1] is “inactive [at 9.29 µM]”. In assay [2], the activity change, negative = cytotoxicity is 7.12% [at 9.29 µM].
Regarding `COc1cccc(-n2nc(C(=O)O)cc2-c2ccc(C3CCCCC3)c(Cl)c2)c1`, the Potency entry in assay [1] and in assay [2] was “inactive” throughout.
Take `COC(=O)[C@H](OC(C)=O)[C@H]1C(C)(C)C(=O)[C@H]2CC3=C4CC(=O)O[C@@H](c5ccoc5)[C@]4(C)CCC3[C@@]1(C)C2=O` (stereo partly drawn): the Potency entry in assay [1] and in assay [2] was “inactive” throughout.
As for `CC(C)=CCCC1(C)Oc2cc3c(c4c2C2C(O4)C(C)(O)CCC21)CN(C(CCC(=O)O)C(=O)O)C3=O` (stereo not drawn), the Potency entry in assay [1] and in assay [2] was “inactive” each time.
As to `COc1c(C)c2c(c(O)c1C/C=C(\C)CC/C=C(\C)CCC(=O)O)C(=O)OC2`, the Potency result in assay [1] and in assay [2] was “inactive” in each case.
As to `CC(=O)[C@@H]1CC[C@]2(C(=O)O)CC[C@]3(C)C(CCC4[C@@]5(C)CC[C@H](O)C(C)(C)C5CC[C@]43C)C12` (stereo partly drawn), the Potency result in assay [1] and in assay [2] was “inactive” throughout.

(Values after PubChem BioAssay (NCATS).)
